{"source": "PubChem BioAssay AID372", "about": "(MTDP, 2006)", "note": "In all, about 100,000 compounds went through this assay and about 770 (0.77%) were called active. Rule as the data show it: active = inhibition above about 50%; inactive = the rest. What follows is part of a selection rich in actives, with near analogues and random picks from the rest.", "data": [{"biological_target": "Gag-Pol polyprotein (Human immunodeficiency virus type 1 group M subtype B (isolate HXB2)) (UniProt P04585)", "assay": "RNase H inhibition, HIV 1 Gag Pol polyprotein, FRET biochemical assay, screening (AID 372)", "settings": "HIV-1 RT RNase H, FRET RNA/DNA substrate fluorescence; at 10 µM; hits give high values", "values": [{"smiles": "COc1ccccc1C(=O)NC(=S)Nc1cc(-c2nc3ccccc3o2)ccc1C", "inhibition": "10% (inactive)"}, {"smiles": "Cn1c(SC/C=C/c2ccccc2)nc2sc3c(c2c1=O)CCC3", "inhibition": "2% (inactive)"}, {"smiles": "CCCCCC/C(=N\\NC(=O)c1ccncc1)c1ccccc1", "inhibition": "5% (inactive)"}, {"smiles": "NS(=O)(=O)c1ccc(CCNC(=O)/C=C/c2cccc([N+](=O)[O-])c2)cc1", "inhibition": "4% (inactive)"}, {"smiles": "COC(=O)c1c(N)sc2c1CCc1ccccc1-2", "inhibition": "9% (inactive)"}, {"smiles": "C=CCn1c(CSc2nc3ccccc3s2)nnc1SC/C=C/c1ccccc1", "inhibition": "59% (active)"}, {"smiles": "Cc1ccc(S(=O)(=O)/N=C/c2ccc(F)cc2)cc1", "inhibition": "0% (inactive)"}, {"smiles": "CCOc1ccccc1N(CC(=O)Nc1cccc(Br)c1)S(C)(=O)=O", "inhibition": "16% (inactive)"}, {"smiles": "CCOC(=O)C1=C(c2ccccc2)S/C(=C2/C(=S)C(C)(C)N(C(C)=O)c3ccc(OC)cc32)S1", "inhibition": "22% (inactive)"}, {"smiles": "CCCOc1ncnc2sc3c(c12)CCCC3", "inhibition": "12% (inactive)"}, {"smiles": "Cc1cccc(C)c1NC(=O)c1ccc(N(Cc2ccc(Cl)cc2)S(C)(=O)=O)cc1", "inhibition": "15% (inactive)"}, {"smiles": "CC1=C(C#N)C(=O)NC(=O)/C1=C\\c1ccc(-c2cccc(Cl)c2)o1", "inhibition": "33% (inactive)"}, {"smiles": "Cc1c(Cl)cccc1-c1ccc(C(=O)Nc2cccc(-c3nc4ccccc4o3)c2)o1", "inhibition": "10% (inactive)"}, {"smiles": "COc1ccc(/C=C\\C(=O)c2c(-c3ccccc3)c3cc(C)ccc3[nH]c2=O)cc1", "inhibition": "7% (inactive)"}, {"smiles": "CC(=O)N(C1=C(Cl)C(=O)c2ccccc2C1=O)c1ccc(Br)cc1", "inhibition": "69% (active)"}, {"smiles": "O=S(=O)(Oc1ccc2ccccc2c1)c1cc(Cl)c(Cl)cc1Cl", "inhibition": "58% (active)"}, {"smiles": "CCOC(=O)C1CCCN(C(=O)c2cc(C(=O)OC)cc([N+](=O)[O-])c2)C1", "note": "(stereo not drawn)", "inhibition": "16% (inactive)"}, {"smiles": "COc1c(Cl)cc(C(=O)Nc2cccc(-c3nc4cc(C)cc(C)c4o3)c2)cc1Cl", "inhibition": "20% (inactive)"}, {"smiles": "O=C(/C=C/c1ccc(F)cc1)Nc1cccc2cccnc12", "inhibition": "7% (inactive)"}, {"smiles": "COc1cc(NC(=S)NC(=O)c2ccc(Cl)cc2)ccc1NC(=O)c1cc2ccccc2o1", "inhibition": "54% (active)"}, {"smiles": "CCc1ccc(/C=C2/SC(=S)N(CCC(=O)O)C2=O)cc1", "inhibition": "8% (inactive)"}, {"smiles": "O=C1NC(=O)C(=Cc2cn(-c3ccccc3)nc2-c2ccc(Br)cc2)C(=O)N1", "inhibition": "59% (active)"}, {"smiles": "Cc1ccc(C)n1-c1ccc(Cl)c(O)c1", "inhibition": "41% (inactive)"}, {"smiles": "CCCSc1nc2ccccc2c(=O)n1CC1CCCCC1", "inhibition": "1% (inactive)"}, {"smiles": "NC(=O)C1CCN(C2CC(=O)N(c3ccc(Cl)cc3)C2=O)CC1", "note": "(stereo not drawn)", "inhibition": "12% (inactive)"}, {"smiles": "O=[N+]([O-])c1ccc2c(c1)C(C#Cc1ccccc1)C1CCCCC1(N1CCOCC1)O2", "note": "(stereo not drawn)", "inhibition": "57% (active)"}, {"smiles": "Oc1ccc(N=Cc2ccc(O)c(O)c2)cc1", "inhibition": "70% (active)"}, {"smiles": "COc1ccc(/C(N)=N/OC(=O)/C=C/c2ccccc2)cc1", "inhibition": "15% (inactive)"}, {"smiles": "O=[N+]([O-])c1ccccc1S(=O)(=O)Nc1ccc(S(=O)(=O)N2CCCCC2)cc1", "inhibition": "0% (inactive)"}, {"smiles": "c1ccc(Nc2nc(-c3ccccc3)[n+](-c3ccccc3)s2)cc1", "inhibition": "30% (inactive)"}, {"smiles": "O=C(NC(=S)Nc1cccc(-c2nc3ccccc3s2)c1)c1cccs1", "inhibition": "7% (inactive)"}, {"smiles": "O=c1[nH]c(=O)n(Cc2ccccc2)c(O)c1C=Nc1ccc(F)cc1", "inhibition": "22% (inactive)"}, {"smiles": "Cc1ccc(C(=O)Nc2ccc3oc(-c4ccc(F)cc4Cl)nc3c2)cc1[N+](=O)[O-]", "inhibition": "0% (inactive)"}, {"smiles": "Cc1ccc(C)n1-c1ccc(Cl)cc1C(=O)O", "inhibition": "16% (inactive)"}, {"smiles": "COc1cc(/C=C2\\SC(=Nc3ccc(C)c(Cl)c3)NC2=O)ccc1O", "inhibition": "47% (inactive)"}, {"smiles": "CC1=NN(c2ccccc2)C(=O)/C1=C\\c1ccc(-c2cc([N+](=O)[O-])ccc2O)o1", "inhibition": "30% (inactive)"}, {"smiles": "Cc1cccc(C)c1OCCOc1ccc(C=C2C(=O)NC(=S)NC2=O)cc1", "inhibition": "36% (inactive)"}, {"smiles": "COc1ccc(-n2nc3ccc(NC(=O)c4ccc(I)cc4)cc3n2)cc1", "inhibition": "51% (active)"}, {"smiles": "COc1ccc(C(=O)NC(=S)Nc2ccc3oc(-c4ccc(Cl)cc4)nc3c2)cc1[N+](=O)[O-]", "inhibition": "44% (inactive)"}, {"smiles": "O=C(Nc1ccc(S(=O)(=O)N2CCOCC2)cc1)c1ccccc1Cl", "inhibition": "0% (inactive)"}, {"smiles": "O=C(NN=C1CCCCC1)C(=O)Nc1ccc(F)cc1", "inhibition": "8% (inactive)"}, {"smiles": "CCOC(=O)c1cccc(Nc2ncnc3ccc(C)cc23)c1", "inhibition": "0% (inactive)"}, {"smiles": "Cc1ccc(SCCNC(=O)CN(c2ccccc2F)S(=O)(=O)c2ccccc2)cc1", "inhibition": "10% (inactive)"}, {"smiles": "O=C(NCCSc1ccccn1)c1ccc([N+](=O)[O-])cc1", "inhibition": "0% (inactive)"}, {"smiles": "COc1cc(-c2nc3sc4c(c3c(=O)[nH]2)CCCC4)ccc1OCC(=O)O", "inhibition": "5% (inactive)"}, {"smiles": "CCCn1c(O)c(N=NC(=O)C2COc3cc4ccccc4cc3O2)c2ccccc21", "note": "(stereo not drawn)", "inhibition": "34% (inactive)"}, {"smiles": "Cc1cc(C)c(C(N)=O)c(Nc2ccccc2)n1", "inhibition": "5% (inactive)"}, {"smiles": "CC(=O)/C=C/c1ccc(-c2cc(Cl)ccc2Cl)o1", "inhibition": "54% (active)"}, {"smiles": "CCOc1ccc(N(CC(=O)Nc2ccc(C)c(C)c2)S(C)(=O)=O)cc1", "inhibition": "4% (inactive)"}, {"smiles": "O=C(/C=C\\c1ccccc1)Nc1cccc(-c2nc3ccccc3[nH]2)c1", "inhibition": "21% (inactive)"}, {"smiles": "Cc1cc2nc(-c3ccc(Cl)c(NC(=O)c4cc([N+](=O)[O-])ccc4Cl)c3)oc2cc1C", "inhibition": "8% (inactive)"}, {"smiles": "Cc1cc2nn(-c3ccccc3)nc2cc1N", "inhibition": "50% (active)"}, {"smiles": "CC1=C(C(=O)OCC2CCCCC2)C(c2ccccc2F)NC(=O)N1", "note": "(stereo not drawn)", "inhibition": "17% (inactive)"}, {"smiles": "COc1ccc(C(=O)NC(=S)Nc2ccc(NC(=O)c3cc4ccccc4o3)c(OC)c2)cc1", "inhibition": "7% (inactive)"}, {"smiles": "S=C(Nc1ccccc1)N1CCN(C(c2ccccc2)c2ccccc2)CC1", "inhibition": "56% (active)"}, {"smiles": "COC(=O)c1c(NC(=O)c2cc(-c3ccc(Cl)s3)nc3ccccc23)sc2c1CCC(C(C)(C)C)C2", "note": "(stereo not drawn)", "inhibition": "1% (inactive)"}, {"smiles": "OCCNc1nc(-c2ccccc2Cl)nc2ccccc12", "inhibition": "0% (inactive)"}, {"smiles": "CC(=O)ON=C1CC(C)(C)NC(C)(C)C1", "inhibition": "4% (inactive)"}, {"smiles": "CCOc1ccc(C(=O)Nc2cccc(NC(=O)c3ccccc3)c2)cc1[N+](=O)[O-]", "inhibition": "0% (inactive)"}, {"smiles": "O=c1oc2ccccc2cc1-c1csc(-c2ccc(O)cc2)n1", "inhibition": "43% (inactive)"}, {"smiles": "O=C1NC(=O)N(c2ccccc2F)C(=O)/C1=C/c1ccc(OCc2cccc(C(=O)O)c2)cc1", "inhibition": "4% (inactive)"}, {"smiles": "O=C(O)c1ccc(-n2c(/C=C\\c3ccccc3)nc3ccccc3c2=O)cc1", "inhibition": "7% (inactive)"}, {"smiles": "O=C(NCCO)C(=O)Nc1ccc(Oc2ccccc2)cc1", "inhibition": "6% (inactive)"}, {"smiles": "COc1ccc(S(=O)(=O)Oc2cccc(/C=C3\\SC(=S)NC3=O)c2)cc1", "inhibition": "20% (inactive)"}, {"smiles": "Cc1cccc(NC(=O)c2ncn[nH]2)c1C", "inhibition": "0% (inactive)"}, {"smiles": "COC(=O)c1cc(NC(=S)NC(=O)c2ccc(C)cc2)cc(C(=O)OC)c1", "inhibition": "54% (active)"}, {"smiles": "CCc1ccc(C2Nc3ccc4ccccc4c3C3=C2C(=O)CC(C)(C)C3)cc1", "note": "(stereo not drawn)", "inhibition": "19% (inactive)"}, {"smiles": "O=C(Nc1ccc2oc(-c3cccc(F)c3)nc2c1)c1sc2ccccc2c1Cl", "inhibition": "52% (active)"}, {"smiles": "CCc1ccccc1NC(=O)C(=O)NCCCOC", "inhibition": "14% (inactive)"}, {"smiles": "O=C(NC(=S)Nc1ccc(-c2nc3ncccc3o2)cc1)c1cccc(F)c1", "inhibition": "32% (inactive)"}, {"smiles": "Oc1cccc(/C=N/Nc2nc(-c3ccc(Br)cc3)cs2)c1", "inhibition": "16% (inactive)"}, {"smiles": "COc1cc(CN2CCN(Cc3ccc4c(c3)OCO4)CC2)c([N+](=O)[O-])cc1OC", "inhibition": "6% (inactive)"}, {"smiles": "O=C(Nc1ccccc1)ON=C1c2ccccc2-c2ccccc21", "inhibition": "42% (inactive)"}, {"smiles": "Clc1ccc(COc2cccc(/C=N/n3cnnc3)c2)c(Cl)c1", "inhibition": "50% (active)"}, {"smiles": "Oc1[nH]c2ccc(Br)cc2c1N=Nc1ccc2ccccc2n1", "inhibition": "52% (active)"}, {"smiles": "O=C(Nc1c(C(=O)Nc2ccc(Br)cc2)cnn1-c1ccccc1)c1ccco1", "inhibition": "8% (inactive)"}, {"smiles": "O=C(Cc1ccc(Cl)cc1)Nc1ccc2oc(-c3cccc(Br)c3)nc2c1", "inhibition": "49% (inactive)"}, {"smiles": "COc1ccc(-n2nc3cc(C)c(NC(=O)c4ccc(-c5cccc([N+](=O)[O-])c5)o4)cc3n2)cc1", "inhibition": "42% (inactive)"}, {"smiles": "Cc1cc(S(=O)(=O)Oc2ccc3ccccc3c2)c(Cl)cc1Cl", "inhibition": "42% (inactive)"}, {"smiles": "CC(=O)c1cccc(NC(=O)c2ccc(-c3ccccc3[N+](=O)[O-])o2)c1", "inhibition": "13% (inactive)"}, {"smiles": "CS/C(N)=N\\N=C\\c1cc([N+](=O)[O-])ccc1O", "inhibition": "18% (inactive)"}, {"smiles": "CCOC(=O)C1=C(c2ccccc2)S/C(=C2/C(=S)C(C)(C)Nc3ccc(C(c4ccccc4)(c4ccccc4)c4ccccc4)cc32)S1", "inhibition": "27% (inactive)"}, {"smiles": "Cc1ccccc1N1C(=O)NC(=O)/C(=C\\c2cccn2-c2ccc(Cl)cc2)C1=O", "inhibition": "42% (inactive)"}, {"smiles": "Cc1ccc(-c2nc3cc(NC(=O)c4sc5ccccc5c4Cl)ccc3o2)cc1", "inhibition": "20% (inactive)"}, {"smiles": "Cc1ccc(S(=O)(=O)c2ccc(C)c(S(N)(=O)=O)c2)cc1S(N)(=O)=O", "inhibition": "0% (inactive)"}, {"smiles": "COc1ccc(C(=O)Nc2ccc(NC(=O)c3ccc(Br)cc3)cc2)cc1[N+](=O)[O-]", "inhibition": "59% (active)"}, {"smiles": "Oc1c(C=Nc2cccc3nsnc23)cc(Br)c2ccccc12", "inhibition": "5% (inactive)"}, {"smiles": "O=C(N/N=C/c1ccc(O)c(O)c1)c1cccc(I)c1", "inhibition": "44% (inactive)"}, {"smiles": "O=C(Nc1ccc(NC(=O)c2ccc(Cl)cc2Cl)c(Cl)c1)c1ccccc1", "inhibition": "3% (inactive)"}, {"smiles": "O=C(Nc1ccc2oc(-c3c(F)c(F)c(F)c(F)c3F)nc2c1)c1ccc(F)cc1", "inhibition": "13% (inactive)"}, {"smiles": "Cc1ccc(C(=O)Nc2ccc3nn(-c4cccc([N+](=O)[O-])c4)nc3c2)cc1", "inhibition": "54% (active)"}, {"smiles": "CCCOc1ccc(C(=O)NCc2ccccc2)cc1", "inhibition": "6% (inactive)"}, {"smiles": "CC(=O)Oc1ccc(-c2cccc(C(=O)Nc3ccccc3Cl)c2)cc1", "inhibition": "16% (inactive)"}]}]}
